Consider 40 molecules from PubChem BioAssay (NCATS).

Each structure is given as a SMILES string. Values without a mark were called inactive. Calls follow the shape of the full dose curve.

Sequence of Tumor susceptibility gene 101 protein (Homo sapiens) (Q99816 whole entry, looked up): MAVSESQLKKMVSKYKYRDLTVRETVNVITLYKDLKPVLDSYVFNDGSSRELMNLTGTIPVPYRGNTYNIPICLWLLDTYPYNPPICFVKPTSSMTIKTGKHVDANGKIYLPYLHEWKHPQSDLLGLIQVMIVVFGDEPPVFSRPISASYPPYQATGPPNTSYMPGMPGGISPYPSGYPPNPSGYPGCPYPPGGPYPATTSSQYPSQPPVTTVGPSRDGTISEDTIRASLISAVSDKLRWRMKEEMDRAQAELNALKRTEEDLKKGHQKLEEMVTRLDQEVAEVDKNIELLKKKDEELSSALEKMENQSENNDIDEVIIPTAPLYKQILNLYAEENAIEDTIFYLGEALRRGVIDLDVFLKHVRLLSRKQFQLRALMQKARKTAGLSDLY

This test concerns the target Tumor susceptibility gene 101 protein (Homo sapiens) (UniProt Q99816). The test is described as follows: qHTS Validation Assay for Iinhibitors of HIV-1 Budding by Blocking the Interaction of PTAP/TSG101 (AID 485342). Also: 0% is about no effect. The following applies: TSG101-PTAP binding, fluorescence polarization, 4-point titration; series mostly up to 115 µM; fluorescence change: at the top concentration. An excerpt:
NIH Molecular Libraries Probe Production Network [MLPCN]
NIH Chemical Genomics Center [NCGC]
PI Name: Dr. Eric Freed, NCI
Stages of the HIV-1 replication cycle, specifically virus assembly and release, provide underexploited targets for the development of novel antiviral inhibitors. The late stages of HIV-1 replication are mediated by the Gag precursor protein, Pr55Gag. Expression of Pr55Gag is both necessary and sufficient for the production of virus-like particles from Gag-expressing cells. The Gag protein hijacks key host proteins involved in endocytic machinery of the host cell to promote endosomal processing and viral budding. The budding process requires a direct interaction between a […] (PTAP) motif in the p6 domain of Gag and the cellular endosomal sorting protein known as Tsg101. In this way, the Gag PTAP motif promotes the host cells to recruit viral particles to the plasma membrane where the new viral particles are released, effectively turning the host cells into viral factories. A fluorescence anisotropy assay has been developed to quantitatively measure the PTAP-Tsg101 interaction which can be used to screen for inhibitors of this interaction.
NCGC Assay Protocol Summary:
Two uL of the Tsg101 binding domain in buffer (10 mM HEPES pH 7.5; 0.15 M NaCl, 0.01% Tween 20; 3 mM EDTA;0.1 mM TCEP) was dispensed into Greiner black MB 1536-well plates (final concentration 10 uM). Then, 23 nL of compounds or DMSO were delivered to each well using a pin tool. Finally, 2 uL of a FITC-labeled peptide containing the PTAP motif (1) in the same buffer was dispensed (50 nM final concentration) and the binding was allowed to proceed for 20 min. at r.t. Fluorescent polarization was determined using FITC excitation and polarized emission filters on a Perkin Elmer Viewlux.
Keywords: Tsg101, PTAP, Gag, HIV, fluorescent polarization, MLSMR, MLPCN, NIH Roadmap, qHTS, NCGC
In general terms: Quantitative high-throughput screening tests each substance at several concentrations.
In the case of `C[N+]1(C)CCC(OC(=O)C(c2ccccc2)c2ccccc2)CC1`, the “fluorescence change” value is 5.3%. As for `CCN(CC)c1ncnc2c1ncn2[C@@H]1O[C@H](COP(=O)(O)OP(=O)(O)C(Br)(Br)P(=O)(O)O)[C@@H](O)[C@H]1O`, the “fluorescence change” value is -1.19%. Then `CCCCCCCC/C=C\CCCCCCCC(=O)NCCO`, with -22.4%. For `CC(C)(C)c1ccc(S(=O)(=O)/C=C/C#N)cc1`, the “fluorescence change” value is 2.12%. For the molecule `Cn1c(=O)c2[nH]c(-c3ccccc3)nc2n(C)c1=O`, the “fluorescence change” value was -0.15%. For `NCCCS(=O)(=O)O`, the “fluorescence change” value is -0.706%.

Turning to `CN1CC(=O)N/C1=N/C(=O)Nc1cccc(Cl)c1`, the “fluorescence change” value was 0.606%. The result for `CC1OC1P(=O)(O)O` (stereo not given) reads 5.65%.

For `Nc1nc(Cl)nc2c1ncn2[C@@H]1O[C@H](COP(=O)(O)OP(=O)(O)OP(=O)(O)O)[C@@H](O)[C@H]1O`, the “fluorescence change” value was 4.89%.

For the molecule `NO`, the “fluorescence change” value was 0.691%. Turning to `CC(C)CC(NP(=O)(O)O[C@@H]1O[C@@H](C)[C@H](O)[C@@H](O)[C@H]1O)C(=O)NC(Cc1c[nH]c2ccccc12)C(=O)O` (stereo not given in full), the “fluorescence change” value was 0.51%. Take `O=[N+]([O-])c1ccc2c(c1)S(=O)(=O)C=C2`: the “fluorescence change” value was 6.67%. On to `NCCSSCCN`, for which the “fluorescence change” value was 2.49%. Regarding `C[C@@H](NC(=O)/C(C#N)=C/c1ccc(O)c(O)c1)c1ccccc1`, the “fluorescence change” value was 3.83%. In the case of `CC[C@@H](C)[C@H]1O[C@]2(CC[C@H]1C)C[C@@H]1C[C@@H](CC=C(C)[C@@H](O[C@H]3C[C@H](OC)[C@@H](O[C@H]4C[C@H](OC)[C@@H](O)[C@H](C)O4)[C@H](C)O3)[C@@H](C)C=CC=C3CO[C@@H]4[C@H](O)C(C)=C[C@@H](C(=O)O1)[C@]34O)O2`, the “fluorescence change” value was -16.5%. In the case of `CN=c1nc(-c2ccccc2)n(-c2ccccc2)s1`, the “fluorescence change” value is 1.43%. For the molecule `S=C(S)OC1CC2CC1C1CCCC21` (stereo not given), the “fluorescence change” value is 4%. The result for `C[N+](C)(C)CCOP(=O)(O)OP(=O)([O-])OC[C@H]1O[C@@H](n2ccc(N)nc2=O)[C@H](O)[C@@H]1O` reads 0.443%; that for `O=C(/C=C/c1ccc(O)c(O)c1)OCCc1ccccc1`, -3.43%; that for `CN1[C@@H](CC(=O)c2ccccc2)CCC[C@H]1C[C@H](O)c1ccccc1`, 2.24%. Then `COc1cc2c(CCNC(C)=O)c[nH]c2cc1Cl`, with 1.64%; and `N#C/C(=C\c1ccc(O)c(O)c1)C(=O)c1ccc(O)c(O)c1`, with -1.77%; and `CCCCCCCCCCCCCCCCCC(=O)NCC(COP(=O)([O-])OCC[N+](C)(C)C)OCC` (stereo not given), with -9.75%. Then `CN1CCC[C@H]1c1cccnc1`, with 2.52%; and `CCCN(CC1CC1)c1nc(C)nc(Nc2c(Cl)cc(Cl)cc2Cl)c1Cl`, with -4.94%.

Take `CN(C)CCC(c1ccc(Cl)cc1)c1ccccn1` (stereo not given): the “fluorescence change” value is -0.296%. The result for `C#CCN1C(C)=C(C(=O)OC)C(c2cccc([N+](=O)[O-])c2)C(C(=O)OCC)=C1C` (stereo not given) reads -13.7%. As for `O=C(O)CCCC[C@@H]1CCSS1`, the “fluorescence change” value was -0.554%.

`COC(=O)c1c(C)[nH]c(C)c1C(=O)c1ccccc1Cc1ccccc1`: the “fluorescence change” value is -3.48%. For `CCOC(=O)C1=C(C)NC(C)=C(C(=O)OCC)C1c1c(F)c(F)c(F)c(F)c1F`, the “fluorescence change” value was -24.7%.

Regarding `NC(CCCP(=O)(O)O)C(=O)O` (stereo not given), the “fluorescence change” value was 2.5%. On to `Clc1ccc(N2CCN(Cc3c[nH]c4ncccc34)CC2)cc1`, for which the “fluorescence change” value is -1.63%. Then `CC(=O)N[C@H](C(=O)O)C(C)(C)SN=O`, with -0.656%; and `O=C(CCCCCN1CCN(c2ccccc2-c2ccccc2)CC1)NC1CCCc2ccccc21` (stereo not given), with -12.9%. As to `O=C(O)c1cc(=O)c2ccccc2[nH]1`, the “fluorescence change” value is 4.02%.

As for `CCCCCCCCCCCCCCCC(=O)OC(CC(=O)O)C[N+](C)(C)C` (stereo not given), the “fluorescence change” value was -13.6%. On to `O=C(O)CC[C@@H](C(=O)O)N1C(=O)c2ccccc2C1=O`, for which the “fluorescence change” value was -1.91%. As for `N=C(N)SCCc1ccc(CCSC(=N)N)cc1`, the “fluorescence change” value is 3.52%. With `OC[C@H]1O[C@@H](n2cnc3c(NC4CCCC4)ncnc32)[C@H](O)[C@@H]1O`, the “fluorescence change” value was 1.84%. As for `C[C@@H](CN1CCC(Cc2ccccc2)CC1)[C@@H](O)c1ccc(O)cc1`, the “fluorescence change” value was 0.471%.
